{"source": "PubChem BioAssay"}
{"assay": "A549 cell viability effects, profiling panel, calcein-AM fluorescence, 48 h, basal (AID 1162)", "conditions": "higher = more signal"}
{"smiles": "C=C(CCCC)/C(=C/C[C@H](OC(C)=O)c1ccc(CO)o1)c1cnc2ccccc2c1", "z-score": 0.0278}
{"smiles": "O=C1OCCC=C[C@H]2OC34C=CCN(Cc5ccccc5)C(=O)[C@H]3N(CCCCCCO)C(=O)[C@@H]4C12", "note": "(stereo not given in full)", "z-score": 0.612}
{"smiles": "C[C@]1(C(=O)NCc2ccccc2)c2ccccc2C(=O)N(Cc2ccc(OC(F)(F)F)cc2)[C@H]1c1ccc(CO)cc1", "z-score": 1.84}
{"smiles": "CC(C)NC(=O)[C@@]1(Cc2ccccc2I)c2ccccc2C(=O)N(Cc2ccccc2)[C@H]1c1ccc(CO)cc1", "z-score": -0.547}
{"smiles": "O=C1N(CCS(=O)(=O)c2ccccc2)c2ccccc2C[C@@]12COC(c1ccc(OCCCO)cc1)=N2", "z-score": -0.683}
{"smiles": "CC1CC/C=C\\[C@H]2OC34C=CCN(Cc5ccccc5)C(=O)[C@H]3N(CCCCCO)C(=O)[C@@H]4C2C(=O)O1", "note": "(stereo not given in full)", "z-score": 0.482}
{"assay": "adipocyte viability effects, profiling panel, cell-based, 3T3-L1 adipocytes, calcein-AM fluorescence, 48 h, basal (AID 1163)", "conditions": "3T3-L1 adipocytes viability, higher = more signal"}
{"smiles": "COCCOC(=O)N1C(=O)[C@@]2(c3cc(C#CCNC(N)=O)ccc31)[C@H](C(=O)N1CCc3cc(OC)c(OC)cc3C1)[C@H]1C(=O)O[C@H](c3ccccc3)[C@H](c3ccccc3)N1[C@@H]2c1ccc(OCCO)cc1", "z-score": 0.743}
{"smiles": "CCOC(=O)C1=CC[C@@H](c2ccccc2)N(S(=O)(=O)c2ccc(C)cc2)[C@H]1C(=O)OCC", "z-score": -0.467}
{"smiles": "O=C(CS)NCCCCCCNC(=O)[C@@H]1C[C@@H]2C(=O)N3CCC[C@H]3C(=O)N2[C@@H]1c1ccc(O)cc1", "z-score": 0.519}
{"smiles": "CCOC(=O)C1=CCC(c2ccc([N+](=O)[O-])cc2)N(S(=O)(=O)c2ccc(C)cc2)C1", "note": "(stereo not given)", "z-score": -1.29}
{"smiles": "COCCOC(=O)N1C(=O)[C@@]2(c3cc(C#CCNC(N)=O)ccc31)[C@H](c1ccc(O)cc1)N1[C@H](c3ccccc3)[C@H](c3ccccc3)OC(=O)[C@H]1[C@@H]2C(=O)Nc1nc2ccccc2s1", "z-score": 0.663}
{"smiles": "O=c1cccc(CCc2ccccc2)o1", "z-score": -0.519}
{"smiles": "O=C1N(CCS(=O)(=O)c2ccccc2)Cc2ccccc2[C@H]2OC(c3ccc(OCCCO)cc3)=N[C@@]12CCS(=O)(=O)c1ccccc1", "z-score": 1.46}
{"smiles": "CN(C)C(=O)[C@@]1(CCC(=O)OC(C)(C)C)N=C(c2ccc(OCCCO)cc2)O[C@H]1c1ccccc1", "z-score": 0.687}
{"smiles": "O=C1C2C=CC(C(O)c3ccc(-c4ccccc4)s3)N(n3cnnc3)C2C(=O)N1Cc1ccccc1", "note": "(stereo not given)", "z-score": -0.293}
{"smiles": "CC(C)C(O)C1C=CC2C(=O)N(c3ccccc3)C(=O)C2N1Nc1ccc(C#N)cc1", "note": "(stereo not given)", "z-score": -0.289}
{"smiles": "COC(=O)c1ccc(C(O)C2C=CC3C(=O)N(C)C(=O)C3N2NC(=O)OC(C)(C)C)o1", "note": "(stereo not given)", "z-score": -0.425}
{"smiles": "CCOC(=O)C1=C[C@@H](CC)N(S(=O)(=O)c2ccc(C)cc2)[C@H]1c1ccccc1", "z-score": -0.167}
{"smiles": "COC(=O)[C@@]1(Cc2ccccc2)[C@H]2c3cc(C(=O)N(C)C)n(Cc4c(-c5ccccc5)noc4C)c3C[C@H]2CN1C(=O)c1ccccc1", "z-score": -1}
{"smiles": "COCCOC(=O)N1C(=O)[C@@]2(c3cc(C#CCNC(N)=O)ccc31)[C@H](c1ccccc1OCCO)N1[C@H](c3ccccc3)[C@H](c3ccccc3)OC(=O)[C@H]1[C@@H]2C(N)=O", "z-score": -0.131}
{"smiles": "CC(C)N1C(=O)[C@@]2(c3ccc([N+](=O)[O-])cc3)CC(=O)N(CC34CC5CC(CC(C5)C3)C4)[C@@H]2c2ccc(CO)cc21", "z-score": -1.22}
{"smiles": "CC(=O)NCCCC[C@@H]1NC(=O)[C@@H]2C[C@H](C(=O)NCCCCN(C)C)[C@H](c3ccc(O)cc3)N2C1=O", "z-score": -0.582}
{"smiles": "Cc1ccccc1C(O)C1C=CC2C(=O)N(C)C(=O)C2N1N1CCCCC1", "note": "(stereo not given)", "z-score": -1.18}
{"smiles": "CCOC(=O)C[C@H]1[C@H](OC(=O)c2ccc(C(=O)c3ccccc3)cc2)[C@@H](NC(=O)C2CCCCC2)c2cc(OCCCO)ccc2N1C(=O)c1ccccc1", "z-score": -0.589}
{"smiles": "COc1ccc([Si](C)(C)[C@@H]2[C@@H](CC(=O)N3CCC[C@H]3CO)O[C@]3(C(=O)N(C)c4c(Br)cc(C)cc43)[C@H]2C)cc1", "z-score": 0.406}
{"smiles": "COC(=O)[C@@]1(Cc2ccc(F)cc2)[C@H]2c3cc(C(=O)N4CCCC4)n(Cc4cccc5ccccc45)c3C[C@H]2CN1C(=O)c1ccccc1", "z-score": 0.42}
{"smiles": "C=CC(COC(C)=O)NS(=O)(=O)c1ccc(Br)cc1", "note": "(stereo not given)", "z-score": -0.13}
{"smiles": "CC(C)(C)OC(=O)CC[C@@]1(C(=O)O)N=C(c2ccc(OCCCO)cc2)O[C@@H]1c1ccccc1N=[N+]=[N-]", "z-score": -0.364}
{"smiles": "CCOC(=O)C1=CCC(c2ccc(C#N)cc2)N(S(=O)(=O)c2ccc(C)cc2)C1", "note": "(stereo not given)", "z-score": -0.68}
{"smiles": "O=C1OCCC=C[C@H]2OC34C=CCN(Cc5ccccc5)C(=O)[C@H]3N(CCCO)C(=O)[C@@H]4C12", "note": "(stereo not given in full)", "z-score": 1.66}
